From publication PMC7862700, “An all-to-all approach to the identification of sequence-specific readers for epigenetic DNA modifications on cytosine” come the findings set out here.

Common to all, as to experiment: DAPPL (digital affinity profiling via proximity ligation, sequencing); 10 mM Tris-HCl pH 7.5, 50 mM NaCl, 1 mM DTT, 4% glycerol, room temperature, 30 min; GST-TFs on glutathione beads, 16-mer random dsDNA library, 0.1% formaldehyde crosslink after washing; high values mean tight binding
For one assay, the target named is T1, FEV (Homo sapiens, UniProt Q99581 1-238).
T1 sequence: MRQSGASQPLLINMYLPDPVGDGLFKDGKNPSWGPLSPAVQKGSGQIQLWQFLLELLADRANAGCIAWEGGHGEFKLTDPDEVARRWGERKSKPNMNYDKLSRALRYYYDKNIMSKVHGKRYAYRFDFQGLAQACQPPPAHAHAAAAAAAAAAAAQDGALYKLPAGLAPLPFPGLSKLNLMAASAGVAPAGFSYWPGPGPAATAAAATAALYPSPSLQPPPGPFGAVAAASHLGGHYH
The following applies: protein: recombinant; tags: N-terminal GST; dsDNA, one strand shown. A digest of the protocol:
(§1)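 Pools were built from human transcription factors expressed in yeast as GST fusions, captured on glutathione beads and DNA-barcoded, along with a tag-only sample. Incubation with 200 nmole of a 16-mer random double-stranded DNA library lasted 30 min at room temperature in Tris/NaCl/DTT/glycerol buffer, and was followed by washing, 0.1% formaldehyde crosslinking, proximity ligation, PCR amplification and Illumina NextSeq500 sequencing. Binding signal is the quotient of each hexamer's read frequency for a factor and its frequency for the tag-only sample.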

A further assay concerns the target ETV5 (Homo sapiens, UniProt P41161 1-510). The following applies: protein: recombinant; tags: N-terminal GST; dsDNA, one strand shown. A digest of the protocol:
as §1

The target in the next assay is HSF1 (Homo sapiens, UniProt Q00613 1-529). The following applies: protein: recombinant; tags: N-terminal GST; chain copies: 3; dsDNA, one strand shown. A digest of the protocol: as §1
In a further assay the target is T2, SPIC (Homo sapiens, UniProt Q8N5J4 1-248).
T2 sequence: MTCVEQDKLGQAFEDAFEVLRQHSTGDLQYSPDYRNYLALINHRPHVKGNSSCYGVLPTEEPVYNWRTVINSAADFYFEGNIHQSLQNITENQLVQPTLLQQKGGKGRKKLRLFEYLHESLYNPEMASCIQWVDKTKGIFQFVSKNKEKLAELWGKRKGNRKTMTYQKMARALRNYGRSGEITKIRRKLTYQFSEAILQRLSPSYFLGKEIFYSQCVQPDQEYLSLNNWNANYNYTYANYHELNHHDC
The conditions noted are these: protein: recombinant; tags: N-terminal GST; dsDNA, one strand shown. A digest of the protocol:
as §1

In the next assay the target is ELF4 (Homo sapiens, UniProt Q99607 1-663). The conditions noted are these: protein: recombinant; tags: N-terminal GST; dsDNA, one strand shown. A digest of the protocol: as §1
For another assay, the target named is T3, ELK4 (Homo sapiens, UniProt P28324-2 1-405).
T3 sequence: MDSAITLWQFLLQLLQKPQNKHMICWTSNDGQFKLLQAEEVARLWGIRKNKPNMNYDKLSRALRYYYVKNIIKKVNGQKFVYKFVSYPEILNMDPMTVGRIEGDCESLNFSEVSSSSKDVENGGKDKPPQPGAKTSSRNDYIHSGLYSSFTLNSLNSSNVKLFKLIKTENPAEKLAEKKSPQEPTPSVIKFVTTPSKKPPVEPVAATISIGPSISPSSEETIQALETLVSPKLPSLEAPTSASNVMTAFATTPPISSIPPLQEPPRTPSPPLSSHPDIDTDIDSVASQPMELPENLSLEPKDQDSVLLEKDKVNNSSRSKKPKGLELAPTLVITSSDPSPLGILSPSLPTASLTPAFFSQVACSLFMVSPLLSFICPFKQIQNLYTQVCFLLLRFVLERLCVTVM
The conditions noted are these: protein: recombinant; tags: N-terminal GST; dsDNA, one strand shown. A digest of the protocol:
as §1

The next assay deals with T4, ETV2 (Homo sapiens, UniProt O00321 1-342).
T4 sequence: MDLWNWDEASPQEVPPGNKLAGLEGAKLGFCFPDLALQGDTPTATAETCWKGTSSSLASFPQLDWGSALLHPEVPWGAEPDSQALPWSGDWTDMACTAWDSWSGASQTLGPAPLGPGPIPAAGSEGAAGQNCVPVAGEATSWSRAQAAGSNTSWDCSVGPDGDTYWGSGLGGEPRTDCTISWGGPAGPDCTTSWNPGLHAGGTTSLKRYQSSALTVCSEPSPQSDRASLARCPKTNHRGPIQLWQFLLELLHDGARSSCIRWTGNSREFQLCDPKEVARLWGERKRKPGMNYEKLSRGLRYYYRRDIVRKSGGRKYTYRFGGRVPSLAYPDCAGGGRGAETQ
The following applies: protein: recombinant; tags: N-terminal GST; dsDNA, one strand shown. A digest of the protocol:
as §1

For a further assay, the target named is T5, ELF3 (Homo sapiens, UniProt P78545 1-371).
T5 sequence: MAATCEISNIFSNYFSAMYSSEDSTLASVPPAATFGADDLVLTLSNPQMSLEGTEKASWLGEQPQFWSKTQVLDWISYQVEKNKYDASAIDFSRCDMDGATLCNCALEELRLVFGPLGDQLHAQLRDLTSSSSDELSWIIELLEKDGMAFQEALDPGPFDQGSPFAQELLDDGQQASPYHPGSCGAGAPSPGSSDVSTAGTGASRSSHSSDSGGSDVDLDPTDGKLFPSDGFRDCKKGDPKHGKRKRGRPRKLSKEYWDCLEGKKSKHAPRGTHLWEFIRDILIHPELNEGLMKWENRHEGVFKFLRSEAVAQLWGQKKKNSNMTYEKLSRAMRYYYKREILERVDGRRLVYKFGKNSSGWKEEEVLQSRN
The following applies: protein: recombinant; tags: N-terminal GST; dsDNA, one strand shown. A digest of the protocol:
as §1

A further assay concerns the target CRX (Homo sapiens, UniProt O43186 1-299). The conditions noted are these: protein: recombinant; tags: N-terminal GST; dsDNA, one strand shown. A digest of the protocol: as §1
A further assay has as its target ETV1 (Homo sapiens, UniProt P50549 1-477). The conditions noted are these: protein: recombinant; tags: N-terminal GST; dsDNA, one strand shown. A digest of the protocol:
as §1

In a further assay the target is T6, ERF (Homo sapiens, UniProt P50548 1-548).
T6 sequence: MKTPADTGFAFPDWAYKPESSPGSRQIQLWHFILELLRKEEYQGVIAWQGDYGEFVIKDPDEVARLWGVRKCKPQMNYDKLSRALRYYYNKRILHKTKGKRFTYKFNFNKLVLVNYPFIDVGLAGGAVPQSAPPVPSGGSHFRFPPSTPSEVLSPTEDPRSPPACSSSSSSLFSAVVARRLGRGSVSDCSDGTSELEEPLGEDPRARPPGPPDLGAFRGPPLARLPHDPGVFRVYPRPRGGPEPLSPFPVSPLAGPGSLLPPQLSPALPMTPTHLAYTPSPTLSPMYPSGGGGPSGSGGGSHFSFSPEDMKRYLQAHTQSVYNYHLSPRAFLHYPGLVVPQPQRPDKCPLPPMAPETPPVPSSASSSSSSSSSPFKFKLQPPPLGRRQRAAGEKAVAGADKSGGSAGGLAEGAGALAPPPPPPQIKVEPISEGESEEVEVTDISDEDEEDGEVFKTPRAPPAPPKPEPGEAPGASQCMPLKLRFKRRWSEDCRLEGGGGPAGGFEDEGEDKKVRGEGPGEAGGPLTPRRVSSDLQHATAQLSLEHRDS
The conditions noted are these: protein: recombinant; tags: N-terminal GST; dsDNA, one strand shown. A digest of the protocol: as §1

The target in a further assay is T7, ETV3L (Homo sapiens, UniProt Q6ZN32 1-361).
T7 sequence: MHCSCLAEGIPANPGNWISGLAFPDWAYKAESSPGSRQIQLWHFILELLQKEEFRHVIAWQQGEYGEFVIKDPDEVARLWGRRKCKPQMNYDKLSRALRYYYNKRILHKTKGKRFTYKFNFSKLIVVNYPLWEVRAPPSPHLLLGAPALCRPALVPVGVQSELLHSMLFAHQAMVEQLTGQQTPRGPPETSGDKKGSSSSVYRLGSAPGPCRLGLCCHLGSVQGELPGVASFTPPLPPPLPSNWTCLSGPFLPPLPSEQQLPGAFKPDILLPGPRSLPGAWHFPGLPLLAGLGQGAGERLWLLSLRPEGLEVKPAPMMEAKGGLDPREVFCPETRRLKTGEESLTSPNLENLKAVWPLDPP
The following applies: protein: recombinant; tags: N-terminal GST; dsDNA, one strand shown. A digest of the protocol:
as §1

Another assay has as its target T8, ETS2 (Homo sapiens, UniProt P15036 1-469).
T8 sequence: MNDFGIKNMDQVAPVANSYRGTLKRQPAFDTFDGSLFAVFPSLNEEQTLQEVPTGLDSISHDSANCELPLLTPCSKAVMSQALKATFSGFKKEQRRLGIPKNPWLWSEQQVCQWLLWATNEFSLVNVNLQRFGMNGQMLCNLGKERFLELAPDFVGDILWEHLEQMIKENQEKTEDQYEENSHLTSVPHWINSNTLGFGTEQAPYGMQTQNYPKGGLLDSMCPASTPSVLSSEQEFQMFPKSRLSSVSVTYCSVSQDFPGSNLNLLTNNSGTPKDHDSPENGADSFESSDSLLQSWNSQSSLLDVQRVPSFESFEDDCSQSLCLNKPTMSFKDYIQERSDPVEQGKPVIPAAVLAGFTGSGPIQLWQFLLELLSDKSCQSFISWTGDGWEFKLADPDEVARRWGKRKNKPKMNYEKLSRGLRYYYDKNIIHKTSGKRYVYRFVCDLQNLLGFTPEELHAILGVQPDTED
The following applies: protein: recombinant; tags: N-terminal GST; dsDNA, one strand shown. A digest of the protocol:
as §1

In the next assay the target is T9, SPDEF (Homo sapiens, UniProt O95238 1-335).
T9 sequence: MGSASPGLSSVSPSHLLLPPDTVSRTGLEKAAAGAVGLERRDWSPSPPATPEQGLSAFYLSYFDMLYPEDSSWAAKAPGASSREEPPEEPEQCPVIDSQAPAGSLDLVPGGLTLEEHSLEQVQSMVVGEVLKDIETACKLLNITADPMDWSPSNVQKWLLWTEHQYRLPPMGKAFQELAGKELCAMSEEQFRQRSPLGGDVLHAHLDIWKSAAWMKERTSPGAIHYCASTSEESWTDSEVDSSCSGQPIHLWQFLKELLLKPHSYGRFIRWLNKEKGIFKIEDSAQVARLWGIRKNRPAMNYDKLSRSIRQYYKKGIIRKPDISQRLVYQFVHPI
The following applies: protein: recombinant; tags: N-terminal GST; dsDNA, one strand shown. A digest of the protocol: as §1

Another assay concerns the target T10, ETV7 (Homo sapiens, UniProt Q9Y603 1-341).
T10 sequence: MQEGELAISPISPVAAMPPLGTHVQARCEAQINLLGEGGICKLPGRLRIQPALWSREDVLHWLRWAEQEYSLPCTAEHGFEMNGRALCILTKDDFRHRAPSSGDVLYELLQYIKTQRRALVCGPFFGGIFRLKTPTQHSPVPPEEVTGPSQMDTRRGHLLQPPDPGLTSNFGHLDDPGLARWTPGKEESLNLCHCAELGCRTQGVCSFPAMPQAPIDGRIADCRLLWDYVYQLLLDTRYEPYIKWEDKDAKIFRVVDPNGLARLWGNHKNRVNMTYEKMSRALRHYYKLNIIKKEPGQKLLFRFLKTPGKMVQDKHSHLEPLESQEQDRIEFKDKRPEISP
The conditions noted are these: protein: recombinant; tags: N-terminal GST; dsDNA, one strand shown. A digest of the protocol: as §1

For a further assay, the target named is T11, ELF5 (Homo sapiens, UniProt Q9UKW6-2 1-255).
T11 sequence: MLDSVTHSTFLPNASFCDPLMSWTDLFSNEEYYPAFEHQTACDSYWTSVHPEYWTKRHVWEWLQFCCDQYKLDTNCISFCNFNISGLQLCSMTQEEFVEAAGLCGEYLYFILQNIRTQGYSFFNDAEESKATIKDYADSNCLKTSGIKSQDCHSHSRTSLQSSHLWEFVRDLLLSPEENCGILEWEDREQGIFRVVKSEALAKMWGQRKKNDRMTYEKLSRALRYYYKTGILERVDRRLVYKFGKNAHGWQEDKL
The conditions noted are these: protein: recombinant; tags: N-terminal GST; dsDNA, one strand shown. A digest of the protocol:
as §1

In the next assay the target is T12, ETV3 (Homo sapiens, UniProt P41162-2 1-143).
T12 sequence: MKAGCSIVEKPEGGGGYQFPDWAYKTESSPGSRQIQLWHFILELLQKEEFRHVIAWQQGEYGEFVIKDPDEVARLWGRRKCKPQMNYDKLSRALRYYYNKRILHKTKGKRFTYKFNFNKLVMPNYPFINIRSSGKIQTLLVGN
The following applies: protein: recombinant; tags: N-terminal GST; dsDNA, one strand shown. A digest of the protocol: as §1

A further assay has as its target ETV6 (Homo sapiens, UniProt P41212 1-452). The conditions noted are these: protein: recombinant; tags: N-terminal GST; dsDNA, one strand shown. A digest of the protocol:
as §1

Chain of ETV6 (P41212 whole entry): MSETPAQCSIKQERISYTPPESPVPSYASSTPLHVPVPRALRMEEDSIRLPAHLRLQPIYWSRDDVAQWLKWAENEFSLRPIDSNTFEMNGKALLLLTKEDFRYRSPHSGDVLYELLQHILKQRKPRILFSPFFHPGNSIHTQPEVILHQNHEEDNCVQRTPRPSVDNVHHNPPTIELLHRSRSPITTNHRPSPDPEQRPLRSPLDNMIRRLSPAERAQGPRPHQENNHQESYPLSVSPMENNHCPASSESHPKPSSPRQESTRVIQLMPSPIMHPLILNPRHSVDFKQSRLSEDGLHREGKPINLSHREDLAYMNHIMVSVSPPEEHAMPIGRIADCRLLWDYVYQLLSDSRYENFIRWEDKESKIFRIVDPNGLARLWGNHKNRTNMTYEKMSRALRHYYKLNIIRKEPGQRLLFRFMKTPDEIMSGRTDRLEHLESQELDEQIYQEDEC
Chain of ETV1 (P50549 whole entry): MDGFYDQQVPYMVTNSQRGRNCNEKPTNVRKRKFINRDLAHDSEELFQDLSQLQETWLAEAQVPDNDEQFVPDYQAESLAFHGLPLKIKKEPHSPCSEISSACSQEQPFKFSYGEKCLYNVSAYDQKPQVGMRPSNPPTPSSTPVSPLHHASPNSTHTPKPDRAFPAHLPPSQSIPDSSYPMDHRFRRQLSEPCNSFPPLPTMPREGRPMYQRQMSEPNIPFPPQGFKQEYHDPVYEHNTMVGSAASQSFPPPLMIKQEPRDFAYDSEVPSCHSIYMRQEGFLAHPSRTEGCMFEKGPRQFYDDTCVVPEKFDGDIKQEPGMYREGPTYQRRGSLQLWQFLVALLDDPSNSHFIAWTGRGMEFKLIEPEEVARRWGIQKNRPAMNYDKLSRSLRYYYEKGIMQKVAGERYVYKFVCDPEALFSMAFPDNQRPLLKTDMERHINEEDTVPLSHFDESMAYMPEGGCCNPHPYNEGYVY
Chain of CRX (O43186 whole entry): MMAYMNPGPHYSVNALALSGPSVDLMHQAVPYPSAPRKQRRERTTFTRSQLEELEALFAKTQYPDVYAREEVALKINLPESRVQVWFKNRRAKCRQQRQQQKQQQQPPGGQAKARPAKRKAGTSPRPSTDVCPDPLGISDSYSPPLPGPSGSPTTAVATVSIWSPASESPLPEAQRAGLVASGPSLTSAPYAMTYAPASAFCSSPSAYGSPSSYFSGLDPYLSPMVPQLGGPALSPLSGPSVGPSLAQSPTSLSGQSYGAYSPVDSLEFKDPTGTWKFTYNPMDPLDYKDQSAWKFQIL
Chain of ELF4 (Q99607 whole entry): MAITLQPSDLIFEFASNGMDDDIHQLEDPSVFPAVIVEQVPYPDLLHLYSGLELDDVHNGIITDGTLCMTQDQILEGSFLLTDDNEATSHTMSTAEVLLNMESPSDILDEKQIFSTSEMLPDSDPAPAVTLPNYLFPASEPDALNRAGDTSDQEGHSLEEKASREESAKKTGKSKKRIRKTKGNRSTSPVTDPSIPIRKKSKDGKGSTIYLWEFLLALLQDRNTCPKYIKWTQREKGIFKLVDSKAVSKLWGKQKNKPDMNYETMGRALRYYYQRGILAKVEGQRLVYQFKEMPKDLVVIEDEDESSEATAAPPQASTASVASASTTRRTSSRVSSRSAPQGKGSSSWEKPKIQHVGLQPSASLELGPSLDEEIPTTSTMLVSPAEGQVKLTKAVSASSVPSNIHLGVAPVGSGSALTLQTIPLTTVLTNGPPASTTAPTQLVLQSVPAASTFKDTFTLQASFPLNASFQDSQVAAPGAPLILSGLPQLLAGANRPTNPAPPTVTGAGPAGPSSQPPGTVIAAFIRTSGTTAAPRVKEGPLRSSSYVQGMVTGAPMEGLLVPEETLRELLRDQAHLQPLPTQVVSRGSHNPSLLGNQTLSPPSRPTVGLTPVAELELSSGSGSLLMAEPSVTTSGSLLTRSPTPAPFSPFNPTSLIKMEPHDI
Chain of HSF1 (Q00613 whole entry): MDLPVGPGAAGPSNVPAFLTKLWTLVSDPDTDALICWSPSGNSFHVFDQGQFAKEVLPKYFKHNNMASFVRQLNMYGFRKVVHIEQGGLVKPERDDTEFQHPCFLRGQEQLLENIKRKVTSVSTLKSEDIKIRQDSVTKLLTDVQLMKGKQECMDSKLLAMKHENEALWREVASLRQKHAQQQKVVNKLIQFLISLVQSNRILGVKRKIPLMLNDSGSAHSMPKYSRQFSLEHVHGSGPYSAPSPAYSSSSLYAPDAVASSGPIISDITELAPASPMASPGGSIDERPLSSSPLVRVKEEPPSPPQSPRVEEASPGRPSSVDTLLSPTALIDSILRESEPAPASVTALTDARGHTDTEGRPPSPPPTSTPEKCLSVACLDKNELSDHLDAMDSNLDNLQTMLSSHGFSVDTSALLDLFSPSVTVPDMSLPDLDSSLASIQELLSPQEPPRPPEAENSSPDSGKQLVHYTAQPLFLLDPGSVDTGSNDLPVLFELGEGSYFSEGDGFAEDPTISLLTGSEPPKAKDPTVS
Chain of ETV5 (P41161 whole entry): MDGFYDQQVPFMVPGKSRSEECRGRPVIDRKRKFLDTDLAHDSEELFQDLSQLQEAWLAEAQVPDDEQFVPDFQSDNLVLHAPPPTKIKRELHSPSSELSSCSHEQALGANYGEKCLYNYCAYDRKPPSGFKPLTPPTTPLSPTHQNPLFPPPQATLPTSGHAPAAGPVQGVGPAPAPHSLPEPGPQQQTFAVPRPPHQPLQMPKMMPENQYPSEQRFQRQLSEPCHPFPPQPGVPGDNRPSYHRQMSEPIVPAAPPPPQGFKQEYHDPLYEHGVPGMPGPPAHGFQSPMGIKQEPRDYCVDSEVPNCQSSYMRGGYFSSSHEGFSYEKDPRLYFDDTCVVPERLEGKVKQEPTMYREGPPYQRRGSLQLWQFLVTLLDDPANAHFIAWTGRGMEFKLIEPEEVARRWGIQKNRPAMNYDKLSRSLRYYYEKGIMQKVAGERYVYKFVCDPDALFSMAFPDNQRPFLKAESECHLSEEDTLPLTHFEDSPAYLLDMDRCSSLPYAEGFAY

For the sequence CTGCGA, the binding signal with FEV was 1.29 fold enrichment (6-mer frequency, TF over GST control); with ETV5 it was 1.24 fold enrichment (6-mer frequency, TF over GST control); with HSF1, 1.3 fold enrichment (6-mer frequency, TF over GST control); with SPIC, 1.1 fold enrichment (6-mer frequency, TF over GST control); with ELF4, 1.28 fold enrichment (6-mer frequency, TF over GST control); with ELK4 it was 1.08 fold enrichment (6-mer frequency, TF over GST control). For the same sequence, the binding signal was 1.24 fold enrichment (6-mer frequency, TF over GST control) in the assay with ETV2; 1.2 fold enrichment (6-mer frequency, TF over GST control) with ELF3; 1.18 fold enrichment (6-mer frequency, TF over GST control) in the assay with CRX; 1.32 fold enrichment (6-mer frequency, TF over GST control) with ETV1; 1.22 fold enrichment (6-mer frequency, TF over GST control) with ERF; 1.4 fold enrichment (6-mer frequency, TF over GST control) with ETV3L. Besides, the binding signal was 1.29 fold enrichment (6-mer frequency, TF over GST control) in the assay with ETS2; 1.37 fold enrichment (6-mer frequency, TF over GST control) with SPDEF; 1.26 fold enrichment (6-mer frequency, TF over GST control) with ETV7; 1.28 fold enrichment (6-mer frequency, TF over GST control) with ELF5; 1.32 fold enrichment (6-mer frequency, TF over GST control) with ETV3; 1.29 fold enrichment (6-mer frequency, TF over GST control) in the assay with ETV6.
